In the supplement of paper PMC6555819:

Columns and labels:
Test in all cases: PBM binding z-score (relative to random genomic background probes); higher = stronger binding; sequences stand for … in GC…GCGATTGACAGCGTAGAATGAAGG
[1] = tested on: RARb homodimer (NR concentration 270 nM)
Procedure, shortened: (§1)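 Random background probes are the reference for binding z-scores. These scores derive from regression-normalized fluorescence on custom Agilent 4×180K protein-binding microarrays incubated 1 h with ligand-free nuclear receptor dimers. Binding was detected with antibodies against each partner (one per run).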

[2] = tested on: RARg:RXRa (NR concentration 270 nM, RXRa partner concentration 90 nM)
Procedure, shortened: as §1

[3] = tested on: RARg homodimer (NR concentration 270 nM)
Procedure, shortened: as §1

[4] = tested on: RXRa DBDmut IVT, anti-RXR (DBD mutation: RXRa K156A/R161A, NR concentration 90 nM)
Procedure, shortened: as §1

[5] = tested on: RXRa homodimer (NR concentration 180 nM)
Procedure, shortened: as §1

[6] = tested on: THRa:RXRa (NR concentration 90 nM, RXRa partner concentration 90 nM)
Procedure, shortened: as §1

[7] = tested on: THRa homodimer (NR concentration 90 nM)
Procedure, shortened: as §1

[8] = tested on: VDR:RXRa (NR concentration 270 nM, RXRa partner concentration 90 nM)
Procedure, shortened: as §1

[9] = tested on: VDR homodimer (NR concentration 270 nM)
Procedure, shortened: as §1

Sequence	PBM binding z-score [1]	PBM binding z-score [2]	PBM binding z-score [3]	PBM binding z-score [4]	PBM binding z-score [5]	PBM binding z-score [6]	PBM binding z-score [7]	PBM binding z-score [8]	PBM binding z-score [9]
TCTCGGAGGACACGAAAGGCCAGAGCTCGACATC	1.53	0.946	1.9	0.804	0.296	1.54	0.338	-0.308	-0.482
CGTCCAAGGTCAATGCTAGGTCAGTGACAGCATT	4.95	7.61	6.78	3.65	5.25	4.63	2.99	4.87	2.97
CTACCAAGGTGAACAAGGTCGTTGATTACTATTC	2.1	1.73	1.67	1.41	1.91	3.2	1.81	5.95	2.28
CCTACTGGGCCACGAAAGGTTATTGATTCAGTGA	1.98	1.1	1.08	-0.0139	1.2	1.66	0.302	0.818	0.238
CCGACTGGGGCAGAGGTTACCATACTCAGTACGA	1.64	1.81	1.16	0.0849	2.24	1.14	0.0259	0.52	0.131
ATCTCTAGGTAAAGTTAGTTCAGTGAATGCAAAT	0.802	0.673	0.531	0.563	0.331	1.94	0.737	1.42	1.35
TCATATAGGTAATACACGTGAAAGTCGGCATCTA	0.355	0.577	0.604	1.92	0.939	0.156	-0.0139	1.01	0.589
TAAACAGGGTCAAAGGCCAGAGTACGAATGTCGA	3.41	5.73	4.81	3.1	7.01	3.51	0.558	4.92	3.45
CCGACTGGGGCATAAGGGTACCATAAGCCAGCCC	0.3	0.401	0.239	-0.871	0.269	-0.0868	-0.457	-0.316	-0.543
CCTACTAGTTGACCATAAGGGCAACCGAAGCTCG	1.92	0.922	0.714	0.0414	0.509	1.75	1.28	0.471	0.643
AGAATGAGGTTAAGATCATGGAAACAGAATACAT	0.492	1.94	1.49	0.788	2.62	2.2	0.477	1.28	0.212
TCTAGCAGGCCAGAGGGGCACTCAAGAGGTACGG	0.611	0.104	0.165	-0.0321	0.357	-0.399	-0.898	-0.288	-0.703
AGTCCAAGTTCATCTAGGTAACGTAAGATATGCT	2.25	2.91	3.37	4.78	2.26	2.76	0.459	4.48	5.97
TCGAGTAGGTTACCAATGTGGCATTCAGCTTTCT	-0.0137	0.035	0.256	0.471	0.375	0.00485	-0.499	-0.0444	-0.622
ACTATTAGTAGAGACGAGGGCAACCGATAGGTTG	0.968	0.616	0.804	0.392	0.661	0.934	0.11	0.332	0.675
CCTCGGAGGACAACAGGAGGTCAGACCTGCCAGA	3.55	3.39	3.43	0.289	1.93	2.83	1.02	1.95	1.25
CCGACTGGGGCAAAGGTTACCAGACTCAGTACGA	2.19	3.65	1.61	-0.175	3.93	1.73	-0.362	1.64	0.000123
CAAACTAGGTCACGAAAAGTCAAAGTCGAATGAC	3.38	4.82	5.38	1.53	3.85	3.35	1.25	2.71	0.644
